RORgamma inh: blocks mouse ROR gamma transcriptional activity. Potency, µM (titrated, usually from 53.6 µM), most hits filed as inhibitors. Drosophila S2 Gal4-RORgamma UAS-luciferase reporter, 20 h. AID 2551. 310,000 compounds, 5.4% hits. P51450; further: nearly all actives have a fitted effect of over 60% in size
Target sequence (P51450 whole entry, looked up, the tested form may be a part): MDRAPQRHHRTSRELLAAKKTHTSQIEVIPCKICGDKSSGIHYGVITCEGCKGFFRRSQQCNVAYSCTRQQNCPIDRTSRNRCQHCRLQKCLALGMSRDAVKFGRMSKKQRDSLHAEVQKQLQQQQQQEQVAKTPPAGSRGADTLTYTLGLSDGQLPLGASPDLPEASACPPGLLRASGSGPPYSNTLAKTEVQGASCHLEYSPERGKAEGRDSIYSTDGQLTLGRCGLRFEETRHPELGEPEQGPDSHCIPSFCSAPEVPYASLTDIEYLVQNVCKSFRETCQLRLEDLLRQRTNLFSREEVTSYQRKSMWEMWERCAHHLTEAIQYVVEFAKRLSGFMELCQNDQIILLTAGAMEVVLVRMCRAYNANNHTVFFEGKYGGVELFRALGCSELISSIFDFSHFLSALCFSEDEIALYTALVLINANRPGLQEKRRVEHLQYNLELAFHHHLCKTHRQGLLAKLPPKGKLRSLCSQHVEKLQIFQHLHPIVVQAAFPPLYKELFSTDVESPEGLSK
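ROR gamma transcriptional activity was tracked as Gal4-UAS luciferase output in stably transfected Drosophila Schneider cells, with compound added 1 hr before 700 uM copper sulfate induction and a 20 hr ambient-temperature incubation.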
SW480 rereplic: inducers of DNA re-replication in SW480 colon cancer cells; SW480 DNA re-replication, Hoechst DNA content imaging, 48 h; Potency, µM (doses to about 46.1 µM), actives largely listed as activators; 340,000 compounds, 1.8% hits; further: nearly all actives have a fitted effect of over 55% in size
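First, 250 cells per well were seeded. Next, compound or vehicle (23 nL) was pinned in, plates sat 48 hr at 37 C. Finally Hoechst was added for 40 min before fluorescence scanning.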
Gal4-VP16 FLuc: inhibits Gal4-VP16 luciferase reporter, ROR gamma counter-screen; Potency, µM (doses to about 53.6 µM), actives largely listed as inhibitors; 310,000 compounds, 3.5% hits; Drosophila S2 Gal4-VP16 UAS-luciferase, luminescence, 20 h;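 further: Gal4-VP16 expression switched on by copper sulfate through the metallothionein promoter; nearly all actives have a fitted effect of over 50% in size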
MCF10A rerep: induces DNA re-replication in MCF 10a normal breast cells | Potency, µM (titrated, usually from 46.1 µM), hits mostly activators | 350,000 compounds, 2.9% hits | MCF 10A DNA re-replication, Hoechst nuclear intensity, 48 h | AID 624296; further: nearly all actives have a fitted effect of over 50% in size
IL-1B inflam inh: inflammasome signaling inhibition, IL-1 beta readout; THP-1 LPS/ATP IL-1B secretion, AlphaLISA, 16 h; hits give low values; AID 743279; activity change, % at 57.5 µM; 360,000 compounds, 4.7% hits; in the data active means activity change below about -50%; inconclusive means mostly about -30% to -49%
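THP-1 cells pretreated 1 hr with compounds (up to 57.5 uM final), then stimulated with LPS (250 ng/mL final) plus ATP (1.25 mM final); secreted IL-1B measured by AlphaLISA after 16 hr, decreased signal indicating inhibition.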
A number is an active result; . = inactive; ? = inconclusive; / = no result shown; [ ] = dose if it differs, or a comment. An excerpt weighted towards active compounds, which were near 11% of everything screened. Unless noted, the call rests on the fitted dose curve; in most records, active means well fitted curve in the direction sought with a large enough effect; inconclusive means small, poorly fitted or top-dose-only effect, or another doubt; inactive means no such curve, though single readings can be large; an effect the other way counts as inactive or inconclusive.

SMILES	RORgamma inh	SW480 rereplic	Gal4-VP16 FLuc	MCF10A rerep	IL-1B inflam inh
O=c1cc(CN2CC=C(c3ccccc3)CC2)c2c(ccc3ccccc32)o1	5.6µM	.	.	?	.
CC1=C(O)C(=O)C=C2C1=CC=C1[C@]2(C)CC[C@@]2(C)C3C[C@](C)(C(=O)O)CC[C@@]3(C)CC[C@@]12C (some centres undefined)	3.16µM	/	?	/	/
Nc1ncnc2c1ccn2[C@@H]1O[C@H](CO)[C@@H](O)[C@H]1O	0.631µM	?	1.12µM	?	-110.2
CCN1C(=O)C(=C2C=C(C)N(Cc3ccco3)C(C)=C2)C(=O)N(CC)C1=S	?	?	.	13µM	.
c1ccc(CN2CCCC3(CCNCC3)C2)cc1	.	/	.	/	/
C[N+]1(C)[C@@H]2CC(OC(=O)[C@@H](CO)c3ccccc3)C[C@@H]1[C@H]1O[C@H]12 (some centres undefined)	.[10 µM]	.	.	.	/
CN(Cc1ccc(OC(F)F)cc1)C(=O)c1ccccc1Sc1ccccc1C#N	/	.	/	?	?
CC(=NCCc1c[nH]c2ccccc12)c1c(O)n(Cc2ccccc2)c(=O)[nH]c1=O	.	14.6µM	.	?	?
C=C(Cl)Cl	.	/	.	/	/
CC[n+]1c(-c2ccccc2)c2cc(N)ccc2c2ccc(N)cc21	?	.	11µM	.	-99
COc1ccc2ccccc2c1CNCCc1ccccc1	.	.	.	.	-54.6
N=C1c2ccccc2CN1NC(=O)c1ccc(F)cc1	.	.	.	.	.
CC/C=C\C/C=C\C/C=C\C/C=C\C/C=C\CCCC(=O)NCCO	.	/	.	/	/
COc1ccc(-c2cc(=NCCC(=O)O)c3cc(C)ccc3o2)cc1	.	.	.	.	-58
COc1ccc(Cn2c(N)c(C(=O)NCc3ccco3)c3nc4ccccc4nc32)cc1	?	2.3µM	.	10µM	?
COC(=O)C1=C(c2ccc(F)cc2OCc2ccccc2)C[C@@H]2CC[C@H]1N2C(=O)NCc1ccc(OC)cc1	/	.	/	.	?
CCOC(=O)C/C(C)=N/NC(=O)COc1ccccc1C	14µM	.	?	?	.
COC(=O)N1CCC2(CCCN(C)C2)CC1	.	/	.	/	/
O=C1c2ccccc2C(=O)c2ccccc21	.[10 µM]	.	.	.	/
Cc1ccc(C(=O)Nc2nc3ccccc3n2CCN2CCCC2)cc1	2.5µM	?	7.1µM	.	.
COC(=O)C12CC3=CC(CC3=O)Cc3ccccc3[C@@H]1CNC2=O (some centres undefined)	.	/	.	/	/
O=C1CN=C(c2ccccc2)c2cc(Cl)ccc2N1CC1CC1	.	.	.	.	/
O=C(NC1CCCCCC1)c1ccc[nH]c1=S	0.45µM	.	0.79µM	.	.
C[C@@H]1O[C@@H](O[C@@H]2C=C3CC[C@@H]4C(CC[C@]5(C)[C@@H](c6ccc(=O)oc6)CC[C@]45O)[C@@]3(C)CC2)[C@H](O)[C@H](O)[C@H]1O (some centres undefined)	/	.	/	.	-55.5
COC(=O)C1=C(c2ccc(F)cc2OCc2ccccc2)C[C@@H]2CC[C@H]1N2C(=O)NCc1cccc(C(F)(F)F)c1	/	.	/	3.26µM	-59.3
SMILES	RORgamma inh	SW480 rereplic	Gal4-VP16 FLuc	MCF10A rerep	IL-1B inflam inh
O[C@H]1CCCC[C@H]1N1CCC(c2ccccc2)CC1	.	/	.	/	/
O=C1NC(=S)NC(=O)C1=Cc1cccn1-c1ccc(O)cc1	2.82µM	.	8.91µM	?	-102.0
CN(CC=CCN(C)P(=S)(N1CC1)N1CC1)P(=S)(N1CC1)N1CC1	/	?	/	13µM	.
CCOC(=O)[C@]12Cc3cc(OC)ccc3[C@H]1N(Cc1ccccc1)C(=O)c1cc(F)c(F)cc12	/	.[9.22 µM]	/	?	.
CCSc1cc(C2C(C#N)=C(N)Oc3n[nH]c(C)c32)c(C)o1 (centres undefined)	11µM	?	?	?	-97
CCn1c(P(C)(=O)O)nc2ccccc21	.	.	.	.	.
S=C=S	.	.	.	.	/
C[C@@H]1Cc2c(Cl)cc(C(=O)N[C@@H](Cc3ccccc3)C(=O)O)c(O)c2C(=O)O1	?	/	22µM	/	/
CC(C)(C)NC[C@H](O)c1cc(Cl)c(N)c(Cl)c1	.	/	.	/	/
CC(=O)O[C@@]12CO[C@@H]1C[C@H](O)[C@@]1(C)C(=O)[C@H](O)C3=C(C)[C@@H](O)C[C@@](O)([C@@H](OC(=O)c4ccccc4)C12)C3(C)C (some centres undefined)	.	?	.	?	.
C[C@@H]1O[C@@H](O[C@@H]2C=C3CCC4C(CC[C@]5(C)[C@@H](c6ccc(=O)oc6)CC[C@]45O)[C@@]3(C)CC2)[C@H](O)[C@H](O)[C@H]1O (some centres undefined)	/	?	/	?	-51.5
C=C1C(O)C2OC3(CCC(/C=C/C(C)C4CC(C)=CC5(OC(CC(C)(O)C(=O)O)CCC5O)O4)O3)CCC2OC1C(O)CC(C)C1OC2(CCCCO2)CCC1C (centres undefined)	0.004µM	/	0.0112µM	/	/
CC(=O)OCC1=C(C(=O)O)N2C(=O)C(NC(=O)CCCC(N)C(=O)O)C2SC1 (centres undefined)	.	/	.	/	/
C[C@@H]1O[C@@H](O[C@H]2C[C@@H](O)[C@]3(CO)[C@H]4[C@H](O)C[C@]5(C)[C@@H](C6COC(=O)C6)CC[C@]5(O)[C@@H]4CC[C@]3(O)C2)[C@H](O)[C@H](O)[C@H]1O (some centres undefined)	.	5.17µM	.	?	.
CCOCCCn1c(N)c(C(=O)Nc2sc3c(c2C(=O)OC)CCCC3)c2nc3ccccc3nc21	?	.	11.2µM	.	.
CC(C)CCCC1(C)C=Cc2c(O)c3c(c(CCC(C)C)c2O1)OC12C(CC4CC1C(C)(C)OC2(CCC(C)C(=O)O)C4O)C3=O (centres undefined)	.	/	.	/	/
C=C1[C@@H](O)C2C=CC[C@H](C)C(=O)[C@@](C)(O)C=C[C@@H](OC(C)=O)[C@@]23C(=O)N[C@H](Cc2ccccc2)[C@@H]3[C@@H]1C (some centres undefined)	?	/	.	/	/
CC[C@@]1(O)C(=O)OCc2c1cc1n(c2=O)Cc2cc3ccccc3nc2-1	0.056µM	/	?	/	/
O=C(Nc1cccc(Cl)c1)N1C[C@H]2C[C@@H](C1)c1cccc(=O)n1C2	.	.	.	.	.
CNC(=O)[C@@H]1C[C@H]1[C@@H](NP(=O)(c1ccccc1)c1ccccc1)c1ccccc1	?	/	.	/	/
O=C(c1cccn2c(=O)c3cc(Br)ccc3nc12)N1CCC2(CC1)OCCO2	.	.	.	.	.
CCCCCCCSc1cc(OC)c(CCNC)cc1OC	?	?	.	?	-79
CC(C)=CCCC1(C)C=Cc2c(O)c3c(c(CC=C(C)C)c2O1)OC12C(=CC4CC1C(C)(C)OC2(C/C=C(/C)C(=O)O)C4O)C3=O (centres undefined)	2.8µM	/	2.2µM	/	/
COc1cc(C(=O)N2C[C@H]3C[C@@H](C2)c2cccc(=O)n2C3)cc(OC)c1OC	.	.	.	.	.
C=Cn1ccnc1P(O)(=S)c1nc(C)c(CCOC(C)=O)s1 (centres undefined)	11.2µM	.	?	.	.
CCCCCC1CC(CC(=O)NC(=S)Nc2ccc([N+](=O)[O-])cc2)C(=O)O1 (centres undefined)	70.8µM	?	?	?	.

From PubChem BioAssay
